Assay results taken from PubChem BioAssay AID682 (University of Pittsburgh Molecular Library Screening Center, 2007).
The other results are listed elsewhere or left out. Unmarked numbers belong to inactive results. No stated cut-off is given here; in the data, active means EC50 below about 30 µM; inactive means the rest.

Assay: redox cycling H2O2 generation, 0.5 mM DTT, dose response, artefact control, biochemical, Cdc25B catalytic domain (AID 682)
Settings: cell-free redox cycling H2O2 generation

Compound | EC50
c1ccc(CSc2nnc(-c3ccco3)c(-c3ccco3)n2)cc1 | > 50 µM
COc1cccc2c(C)c(C(=O)O)[nH]c12 | > 50 µM
